In PubChem BioAssay AID1377 (University of Pittsburgh Molecular Library Screening Center, 2008):
About 830 (0.38%) of roughly 220,000 compounds were called active.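 The calls were made as follows: active = activation, scaled between plate controls, above about 75% (limit read from the data); inactive = activation under that limit.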 Many of the other results were omitted from the sample, so actives are more common in it than they were.

Test: inhibitors of zVAD-triggered necroptosis, primary screen, L929 cells (AID 1377);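 also: 0% = zVAD with DMSO and 100% = DMSO alone without zVAD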
Settings: ATP luminescence, 24 h, at 10 µM, with zVAD 60 µM, hits give high values

SMILES	viability rescue
CC1C2Cn3c(nc4ccccc43)C1N(C)O2 (stereo not given)	0.4% (inactive)
CCCC[N+]1(C)C2CC(OC(=O)C(CO)c3ccccc3)CC1C1OC12 (stereo not given)	-0.33% (inactive)
COC(=O)N1C(c2ccccc2)C1c1ccccc1 (stereo not given)	83.8% (active)
COC(=O)C(c1ccccc1)N1CCCCCC1 (stereo not given)	0.41% (inactive)
CN1CCN(/N=C/c2c[nH]c3ccccc23)CC1	-0.46% (inactive)
